High-throughput results (PubChem BioAssay)
An excerpt weighted towards active compounds, which were near 4.7% of everything screened.
TIM10 inh – TIM10 yeast growth inhibition | S. cerevisiae TIM10 strain growth, BacTiter-Glo luminescence, 24 h | inhibition, % at 10 µM | 330,000 tested, 1.4% active;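 active means inhibition of 40% or more at the single tested concentration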;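 further: wild-type TIM10 isogenic control strain grown at permissive 25 °C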
SKKanGAS inh – blocks kanamycin growth of S. pyogenes SKKanGAS strain; BacTiter-Glo, 6 h; inhibition, % at 7.5 µM; 300,000 tested, 1.3% active;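 active means mean replicate score, as percent of positive control median, at least 50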;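 further: strain carries kanamycin resistance gene driven by streptokinase promoter and grows in 40 µg/ml kanamycin; loss of luminescence reflects streptokinase promoter inhibition or plain growth inhibition; 0% = median of DMSO wells and 100% = positive control at its reference dose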
EBI2 block – antagonists of human EBI2 receptor; P32249; EBI2 beta-arrestin recruitment, luminescence, 7a,25-OHC stimulated; inhibition, % at 5 µM; 360,000 tested, 0.81% active; AID 651636; in the data active means inhibition above about 38%;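 further: enzyme fragment complementation signal reports receptor beta-arrestin coupling in cells; 0% = agonist plus DMSO wells and 100% = wells without agonist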
Target sequence (P32249 whole entry, looked up, the tested form may be a part): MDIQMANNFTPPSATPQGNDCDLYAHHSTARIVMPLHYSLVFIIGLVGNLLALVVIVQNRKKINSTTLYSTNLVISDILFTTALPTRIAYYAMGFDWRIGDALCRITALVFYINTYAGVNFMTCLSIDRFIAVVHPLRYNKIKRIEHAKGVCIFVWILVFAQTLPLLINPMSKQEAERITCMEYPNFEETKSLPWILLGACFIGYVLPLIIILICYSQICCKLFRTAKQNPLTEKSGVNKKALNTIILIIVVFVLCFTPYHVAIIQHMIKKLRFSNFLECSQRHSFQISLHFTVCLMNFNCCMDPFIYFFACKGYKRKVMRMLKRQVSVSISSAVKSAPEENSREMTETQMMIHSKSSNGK
tim10-1 inh – growth inhibitors of tim10-1 mutant yeast; 330,000 tested, 2.2% active; AID 463190; S. cerevisiae tim10-1 ts strain growth, BacTiter-Glo, 24 h; inhibition, % at 20 µM;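 active means inhibition of at least 40%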;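 further: mutant grown at 25 °C; 0% = DMSO wells with yeast and 100% = wells holding no yeast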
PfHsp90 yeast 2 – reduces growth (ATP signal) of yeast expressing P. falciparum Hsp90 | S. cerevisiae expressing PfHsp90, BacTiter-Glo ATP, 48 h; yeast lacking PDR1 and PDR3 efflux regulators | inhibition, % at 9.4 µM | 310,000 tested, 0.32% active | AID 504621;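 active means every replicate shows inhibition above about 80%, whatever the replicate mean, limit read from the data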;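 further: 0% = DMSO neutral controls and 100% = 20 µM radicicol positive controls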
tim23-1 inh – inhibits growth of tim23-1 mutant yeast | S. cerevisiae tim23-1 growth, BacTiter-Glo luminescence, 24 h | inhibition, % at 20 µM | 330,000 tested, 1.3% active;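 active means growth inhibition of the mutant yeast at or above 50%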;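 further: temperature-sensitive mutant grown at 25 °C; plate controls were DMSO-treated mutant yeast for no effect and medium wells lacking yeast for full effect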
tim10-1 confirm – tim10-1 yeast growth inhibition, confirmed; S. cerevisiae tim10-1 ts strain growth, BacTiter-Glo, 24 h; inhibition, % at 20 µM; AID 463213; shares compounds with tim10-1 inh; 7,400 tested, 56% active;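 active means inhibition of yeast growth at or above a set limit in either of two repeat tests at 20 µM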;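 further: tim10-1 mutant grown at permissive 25 °C to find synthetic lethal compounds; 0% = DMSO yeast wells and 100% = medium wells without yeast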
Starred values were filed as active, the others as inactive; . = not tested or not shown.

SMILES	TIM10 inh	SKKanGAS inh	EBI2 block	tim10-1 inh	PfHsp90 yeast 2	tim23-1 inh	tim10-1 confirm
CC(C)(C)NC(=S)N/N=C/c1c(Cl)cccc1Cl	37	-7	12	40*	0	32	21
Cc1ccccc1CSCCNC(=S)Nc1ccccc1	26	-15	4	45*	-15	12	24
COc1ccc(OC)c(NC(=O)Nc2c(O)ccc3ccccc23)c1	15	9	-3	15	18	16	.
O=C(NC(=S)Nc1ccccc1O)c1cncc(Br)c1	24	34	5	26	-50	11	.
Cn1cc(C(=O)N2CCc3ccccc32)cn1	4	-5	-13	10	15	11	.
Cc1nn(Cc2ccc([N+](=O)[O-])cc2)c(=O)n1N(C)c1ncc(C(F)(F)F)cc1Cl	24	4	7	43*	9	27	27*
Cc1ccccc1C(=O)/C=C1/c2ccccc2CC(C)(C)N1C	32	5	0	42*	.	45	21
CC[C@@H]1CC=C[C@H]2[C@H]1C(=O)N(Cc1ccccc1)[C@H]2c1ccoc1	-4	-1	-4	77*	.	-14	73*
O=C1CC(c2ccccc2Cl)CC(O)=C1C=Nc1ccccc1 (centres undefined)	26	2	10	44*	-19	49	41*
Cc1ccn2cc(-c3cccc(S(=O)(=O)N4CCCC4)c3)nc2c1	9	1	1	50*	-50	27	-7
COc1cc2cc(CN(CCc3cccc(C)c3)C(=S)NCCCN3CCOCC3)c(=O)[nH]c2cc1OC	22	14	2	10	10	6	.
COc1ccccc1CNCC(O)(c1ccc(F)cc1)c1ccc(F)cc1	15	-1	6	28	-2	14	.
CCOc1ccc2nc(SC3CC(=O)N(c4cccc(OC)c4)C3=O)sc2c1 (centres undefined)	28	-6	-7	42*	6	42	37*
CCCCn1nc(C(=O)NCC(c2cccs2)N2CCOCC2)c2ccccc2c1=O (centres undefined)	17	.	9	14	-13	37	.
CCc1ccc([C@@H]2CC=C(C(=O)O)[C@H](c3ccccc3F)N2S(=O)(=O)c2ccc(C)cc2)cc1	-13	.	-18	41*	-17	-1	11
CSCc1ccc(C(=O)NC2CC(C)(C)Cc3c2cnn3-c2ccc(F)cc2)o1 (centres undefined)	25	1	-9	41*	19	38	13
CN(NS(=O)(=O)c1ccc(Cl)cc1)c1ncc(C(F)(F)F)cc1Cl	14	-1	3	42*	-9	27	26
COc1ccc(N(C(=O)c2ccncc2)S(=O)(=O)c2ccc(OC)c(OC)c2)cc1	12	1	-8	20	10	15	.
O=c1cc(CSc2nc3ccccc3[nH]2)c2ccccc2[nH]1	7	-3	1	-4	7	17	.
O=C(N1CCN(c2ccccc2F)CC1)C12CC3CC(CC(C3)C1)C2	24	5	3	38	4	34	.
CSC1=NC(C)(C)C=C(/C=C/c2ccc(Cl)cc2)N1	18	3	11	43*	7	30	28
O=C(Cc1ccc(S(=O)(=O)N2CCCCC2)s1)Nc1ccc(F)c(F)c1	25	0	24	47*	-14	33	28
O=C(O)C1CCCN(C(=O)/C=C/c2ccccc2)CC1 (centres undefined)	.	.	-14	.	.	.	.
CCc1nc2ccc(C(=O)N3CCN(c4cccc(OC)c4)CC3)cc2nc1CC	24	1	-3	46*	-14	39	13
CCOc1ccc(OCCC(=O)OCC(=O)NC2CCCC2)cc1	5	.	-4	26	-6	1	.
SMILES	TIM10 inh	SKKanGAS inh	EBI2 block	tim10-1 inh	PfHsp90 yeast 2	tim23-1 inh	tim10-1 confirm
C=CCn1c(O)c(C(CC)=Nc2ccccc2NC(=O)CC)c(=O)[nH]c1=O	1	-3	4	10	.	9	.
C/C(=N\NC(=O)CNc1cccc(C(F)(F)F)c1)c1ccc(Br)cc1	12	-13	5	27	10	12	.
O=C(/C=C/c1c(Cl)cccc1Cl)N1CCN(c2ncccn2)CC1	10	-5	7	30	-39	42	.
CCCCCCOc1ccc(N2C(=O)CC(SC(=NCC)NCC)C2=O)cc1 (centres undefined)	-2	2	0	-8	-12	-6	.
O=C(CCl)Nc1c(C(=O)Nc2ccc3c(c2)OCCO3)oc2ccccc12	39	4	1	42*	-2	48	21
O=C(Nc1ncccc1O)c1ccc(S(=O)(=O)Nc2ccccc2)cc1	-2	-9	-24	-12	-3	12	.
COc1ccccc1N1CCN(C(=O)C2c3ccccc3Oc3ccccc32)CC1	24	0	20	45*	.	33	20
CCN(CC1COc2ccccc2O1)C(=S)Nc1ccccc1 (centres undefined)	29	6	-4	44*	-9	49	15*
CN(CC1CCCN(CCc2ccc(Cl)cc2)C1)C(=O)C(=O)c1ccco1 (centres undefined)	-5	4	4	-8	1	-6	.
CC(C)c1ccc(NC2=CC(=O)CC(C)(C)C2)cc1	17	-2	-12	41*	-18	38	15
CC(C(=O)NCc1ccco1)n1nc(-c2ccccc2)c2cc(Cl)ccc21 (centres undefined)	-4	-1	14	-5	-3	5	.
CCC(=O)Nc1ccc(C(=O)OCc2ccccc2)cc1	35	-3	11	41*	.	32	36*
CCNC(=S)Nc1scc(-c2ccccc2)c1C(=O)OCC	39	34	10	41*	-11	33	31
c1ccc(-n2nnnc2SCc2cccc3nsnc23)cc1	23	5	-2	40*	-8	36	33*
CCCCN(CCCC)S(=O)(=O)c1c(C)[nH]c(=O)[nH]c1=O	-6	7	7	1	-25	-1	.
O=C(Nc1ccccc1C(=O)Nc1ccccc1C(=O)O)c1ccccc1	9	33	27	47*	-6	31	26
Cc1cc(-c2ccccc2)nc(N/N=C/c2ccccc2)n1	37	-4	3	41*	-22	37	18
C=C[C@@](C)(O)CC[C@@H]1[C@@]2(C)CCCC(C)(C)[C@@H]2CC[C@@]1(C)O	17	1	-1	42*	-21	32	13
O=S(=O)(c1ccc(F)cc1)N1CCN(CC(O)COc2ccccc2F)CC1 (centres undefined)	-4	-1	30	10	12	15	.
O=C(NCC1CCCO1)C1CCCN(S(=O)(=O)c2cc(Cl)ccc2Cl)C1 (centres undefined)	-4	24	-7	9	26	10	.
CCOC(=O)c1nnc(-c2ccc(C)cc2)nc1Oc1ccc(Cl)cc1Cl	17	-7	-34	50*	14	43	31*
